Screening results from PubChem.
miR122 inh – raises miR-122 sensor activity in Huh7 cells | Huh7 psiCHECK-miR122 Renilla luciferase sensor, 48 h | activation, % at 12.5 µM | 340,000 tested, 0.14% active;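 active = mean activation of 30% or more, with every replicate also reaching 30%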;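 note: 0% = median of neutral control wells and 100% = median of positive control wells; higher luciferase signal means stronger suppression of miR-122 activity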
* = called active by the depositor. Many of the other results were omitted from the sample, so hits are more common in it than they were.

SMILES	miR122 inh
CC(C)C(NC(=O)C(C(C)C)N(C)C)C(=O)N(C)C(C(=O)N1CCCC1C(=O)N1CCCC1C(=O)NCc1ccccc1)C(C)C (stereo unspecified)	-95
O=c1c2ccccc2nc(/C=C/c2ccc([N+](=O)[O-])o2)n1-c1ccc(O)cc1	-95
c1ccc(-c2cc(-c3ccccc3)[n+](-c3ccccc3)c(-c3ccccc3)c2)cc1	59*
Oc1ccc(/C=N/NP(=S)(c2ccccc2)c2ccccc2)cc1	-96
CC12CCC3C(CCC4(O)CC(O)CCC34C=O)C1(O)CCC2C1=CC(=O)OC1 (stereo unspecified)	-96
COc1ccc2c(c1)c(CCN)c(C)n2Cc1ccccc1	52*
